The source of these data is paper PMC5540273 (PLoS ONE, 2017).

Test systems include MST1R; MST4; MTOR; MUSK; MYLK2; MYLK4; MYLK; MYO3A; MYO3B; NDR2; NEK10; NEK11; NEK1; NEK2; NEK3.
Common to all, as to settings: concentration: 1 μM, replicates: in singlicate; n = 1
A further assay concerns T1, MRCKB.
T1 construct: gene CDC42BPB

Another assay concerns T2, MST1.
T2 construct: gene STK4

For the next assay, the system named is T3, MST2.
T3 construct: gene STK3

The next assay has as its system T4, MST3.
T4 construct: gene STK24

In the next assay the test system is T5, NDR1.
T5 construct: gene STK38

Each structure is given as a SMILES string.
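Note: KINOMEscan kinase panel screen.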

For the compound `CCc1nc(-c2cccc(C)c2)c(-c2ccncc2)s1`, the “%Inh” value with MRCKB is 0%; in the assay with MST1R it was 0%; in the assay on MST1, 0%; in the assay with MST2, 8%; in the assay with MST3 it was 8%; with MST4 it was 0%. The “%Inh” value with MTOR was determined as 34%; in the assay on MUSK, 5%; with MYLK2, 5%; in the assay with MYLK4 it was 0%; in the assay with MYLK it was 12%; in the assay on MYO3A, 4%. Further, the “%Inh” value is 15% in the assay with MYO3B; 40% with NDR1; 0% in the assay on NDR2; 3% in the assay on NEK10; 0% in the assay on NEK11; 0% in the assay on NEK1. Moreover, the “%Inh” value in the assay with NEK2 turned out to be 0%; with NEK3, 28%.

Take `COc1cc(Nc2nccc(N3CCC(NC(=O)C(C)c4ccc(Cl)cc4)C3)n2)cc(OC)c1OC` (centres unmarked) [GSK1379757]: the “%Inh” value in the assay with MRCKB came to 0%; in the assay on MST1R, 37%; with MST1, 8%; in the assay on MST2, 5%; with MST3, 0%; in the assay with MST4, 0%. Besides, the “%Inh” value with MTOR is given as 36%; in the assay with MUSK, 0%; with MYLK2, 0%; with MYLK4 it was 0%; with MYLK it was 8%; with MYO3A it was 20%. In addition, the “%Inh” value in the assay with MYO3B was 0%; in the assay with NDR1 it was 26%; in the assay on NDR2, 0%; in the assay on NEK10, 0%; with NEK11 it was 12%; in the assay on NEK1, 8%. The “%Inh” value stood at 0% with NEK2 and 19% with NEK3.

Take `CCC(=O)c1c(-c2ccccc2)c2cc(Cl)ccc2c(=O)n1Cc1ccc(C(=O)O)cc1`: the “%Inh” value is given as 0% with MRCKB; 6% with MST1R; 0% in the assay on MST1; 0% in the assay with MST2; 0% in the assay with MST3; 0% with MST4. The “%Inh” value in the assay with MTOR, in the assay on MUSK, in the assay on MYLK2, with MYLK4, in the assay on MYLK and with MYO3A was 0% in each case. For the same compound, the “%Inh” value in the assay on MYO3B came out at 3%; in the assay on NDR1, 0%; in the assay with NDR2 it was 0%; in the assay with NEK10, 0%; in the assay with NEK11, 0%; with NEK1 it was 0%. In addition, the “%Inh” value in the assay on NEK2 stood at 0%; with NEK3 it was 22%.

In the case of `COc1cc2nccc(Nc3ccc(OCc4ccc(NC(C)=O)cc4)cc3)c2cc1OC.Cl` [GW440135], the “%Inh” value was 0% in the assay with MRCKB; 12% in the assay with MST1R; 0% in the assay with MST1; 20% in the assay with MST2; 0% in the assay with MST3; 1% in the assay on MST4. The “%Inh” value in the assay with MTOR came out at 15%; with MUSK it was 3%; in the assay with MYLK2 it was 0%; with MYLK4, 0%; in the assay with MYLK, 13%; with MYO3A it was 20%. The “%Inh” value in the assay on MYO3B stood at 0%; with NDR1 it was 0%; in the assay on NDR2, 0%; with NEK10, 12%; in the assay on NEK11 it was 0%; with NEK1, 0%. For the same compound, the “%Inh” value in the assay with NEK2 and in the assay with NEK3 was 0% in each case.

As for `COc1cc2nccc(Nc3cccc(Oc4ccccc4)c3)c2cc1OC.Cl` [GW284543], the “%Inh” value amounted to 0% with MRCKB; 18% in the assay on MST1R; 1% in the assay on MST1; 47% with MST2; 0% with MST3; 0% with MST4. The “%Inh” value is listed as 15% in the assay on MTOR; 6% with MUSK; 0% in the assay with MYLK2; 0% in the assay with MYLK4; 0% in the assay with MYLK; 0% with MYO3A. The “%Inh” value amounted to 36% in the assay with MYO3B; 8% with NDR1; 0% in the assay with NDR2; 0% in the assay on NEK10; 19% in the assay on NEK11; 0% in the assay on NEK1. Besides, the “%Inh” value in the assay with NEK2 and with NEK3 was 0% throughout.

For the compound `O=c1cc(N2CCOCC2)nc2n(Cc3ccc(F)c(Cl)c3)ccn12` [GSK2297099], the “%Inh” value in the assay with MRCKB was 0%; in the assay on MST1R it was 13%; with MST1 it was 0%; in the assay on MST2, 16%; in the assay on MST3 it was 0%; in the assay with MST4 it was 0%. Also, the “%Inh” value in the assay on MTOR turned out to be 12%; in the assay with MUSK, 5%; with MYLK2, 0%; in the assay with MYLK4 it was 3%; in the assay on MYLK it was 9%; in the assay on MYO3A it was 8%. The “%Inh” value is on record as 0% in the assay on MYO3B; 9% with NDR1; 0% in the assay with NDR2; 0% with NEK10; 0% in the assay with NEK11; 0% in the assay on NEK1. Moreover, the “%Inh” value in the assay on NEK2 amounted to 0%; with NEK3 it was 13%.

`COc1cccc(-n2cnc3c(N)ncnc32)c1` [SKF-97416]: the “%Inh” value is given as 0% in the assay with MRCKB; 5% with MST1R; 0% in the assay with MST1; 0% in the assay with MST2; 6% in the assay on MST3; 28% in the assay on MST4. The “%Inh” value in the assay with MTOR worked out at 19%; in the assay with MUSK it was 5%; with MYLK2, 6%; with MYLK4, 26%; in the assay on MYLK, 31%; with MYO3A, 8%. For the same compound, the “%Inh” value with MYO3B amounted to 20%; in the assay on NDR1, 28%; in the assay with NDR2, 12%; in the assay on NEK10, 18%; with NEK11 it was 35%; in the assay on NEK1, 0%. Moreover, the “%Inh” value with NEK2 turned out to be 0%; in the assay with NEK3 it was 21%.

Take `O=C(NCc1cccs1)c1cc(C(=O)c2c(Cl)cccc2Cl)c[nH]1` [GW823670]: the “%Inh” value turned out to be 0% in the assay with MRCKB; 0% with MST1R; 15% in the assay on MST1; 0% in the assay on MST2; 0% with MST3; 0% in the assay on MST4. Further, the “%Inh” value with MTOR stood at 0%; with MUSK, 2%; with MYLK2, 0%; in the assay with MYLK4, 4%; in the assay on MYLK, 0%; in the assay on MYO3A it was 0%. Besides, the “%Inh” value in the assay on MYO3B was found to be 18%; in the assay with NDR1, 26%; with NDR2, 14%; with NEK10, 0%; with NEK11 it was 0%; in the assay on NEK1 it was 15%. Moreover, the “%Inh” value with NEK2 stood at 0%; in the assay with NEK3 it was 20%.

With `FC(F)(F)c1ccc(-c2ncn(CCCN3CCOCC3)c2-c2ccncc2)cc1` [SB-217780], the “%Inh” value was found to be 6% in the assay with MRCKB; 28% in the assay with MST1R; 28% in the assay on MST1; 59% in the assay with MST2; 35% with MST3; 0% in the assay on MST4. Besides, the “%Inh” value in the assay on MTOR is listed as 12%; in the assay on MUSK it was 0%; in the assay with MYLK2 it was 0%; with MYLK4, 4%; in the assay on MYLK, 4%; with MYO3A, 0%. For the same compound, the “%Inh” value stood at 0% in the assay on MYO3B; 3% with NDR1; 0% in the assay with NDR2; 4% with NEK10; 0% with NEK11; 0% with NEK1. Besides, the “%Inh” value in the assay with NEK2 worked out at 0%; in the assay with NEK3 it was 9%.

With `COc1cccc(C2=C(Nc3cccc(C(=O)O)c3)C(=O)NC2=O)c1` [SB-390770], the “%Inh” value stood at 18% in the assay with MRCKB; 2% with MST1R; 28% in the assay on MST1; 25% in the assay with MST2; 0% in the assay on MST3; 0% with MST4. Also, the “%Inh” value with MTOR is 29%; in the assay with MUSK it was 15%; in the assay with MYLK2 it was 38%; with MYLK4, 0%; in the assay with MYLK it was 0%; with MYO3A, 0%. Further, the “%Inh” value with MYO3B worked out at 8%; with NDR1 it was 0%; in the assay on NDR2, 0%; in the assay with NEK10, 40%; in the assay on NEK11, 36%; with NEK1, 0%. Further, the “%Inh” value with NEK2 and with NEK3 was 0% in each case.
